Results on 21 compounds are retold here after PubChem BioAssay (NCI).

A short description of test [1]: NCI Yeast Anticancer Drug Screen. Data for the rad50 strain (AID 155).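 Also: 0% = growth of vehicle-only cultures of the same strain.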 The settings on record: S. cerevisiae rad50 strain growth inhibition; at 50.0 µM; stronger effect = higher value. The procedure, abridged: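 Inhibition values express reduced yeast growth in compound-treated cultures relative to vehicle-treated controls.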
Test [2] is described as follows: NCI Yeast Anticancer Drug Screen. Data for the mec2-1 strain (AID 157). Particulars: S. cerevisiae mec2-1 strain, at 50.0 µM, stronger effect = higher value. The essentials:
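Growth inhibition is read against vehicle-treated controls after compound exposure of the mec2-1 yeast strain, which is defective in DNA damage repair or cell cycle control.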

Test [3] can be described thus: NCI Yeast Anticancer Drug Screen. Data for the sgs1 mgt1 strain (AID 161).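 Also: 0% = growth of cultures given vehicle only.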 The settings on record: S. cerevisiae sgs1 mgt1 strain, at 50.0 µM, stronger effect = higher value. The essentials:
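Yeast cells carrying a defined DNA-repair defect were exposed to test compounds. Growth inhibition was measured relative to vehicle-treated controls.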

A short description of test [4]: NCI Yeast Anticancer Drug Screen. Data for the cln2 rad14 strain (AID 165).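 Also: 0% = growth equal to vehicle treated cultures.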 The settings on record: S. cerevisiae cln2 rad14 strain, at 50.0 µM, stronger effect = higher value. The essentials:
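Growth inhibition, relative to vehicle-treated controls, is the read-out. The test organism is a yeast strain with defined genetic alterations, cln2 rad14.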

Test [5] is described as follows: NCI Yeast Anticancer Drug Screen. Data for the bub3 strain (AID 167). Particulars: S. cerevisiae bub3 mutant strain, at 50.0 µM, stronger effect = higher value. The procedure, abridged: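 Steps: expose the mutant yeast strain to compound; grow alongside vehicle-treated cultures; measure growth; express inhibition against the vehicle cultures.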
A short description of test [6]: NCI Yeast Anticancer Drug Screen. Data for the mlh1 rad18 strain (AID 175). The settings on record: S. cerevisiae mlh1 rad18 strain growth inhibition; at 50.0 µM; stronger effect = higher value. The procedure, abridged: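 Cells of a genetically altered yeast strain, deficient in DNA damage repair, were treated with compound. Their growth was then compared with that of vehicle-treated cultures to give inhibition.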

Compounds without any hit were thinned out: in the full panel of roughly 79,000, 15% have a hit. Unmarked numbers belong to inactive results. Calls of active or inactive are those of the source. Rule as the data show it: active = growth inhibition above about 70%; inactive = the rest.

For `N#Cc1cccc(NC(=O)c2ccc(C(=O)O)c(C(=O)c3ccc(C(=O)O)c(C(=O)Nc4cccc(C#N)c4)c3)c2)c1`, the growth inhibition was -18.6% in test [1]; -9.7% in test [2]; -19% in test [3]; 8.35% in test [4]; 2% in test [5]; -20.8% in test [6].
In the case of `Cc1nn(-c2ccccc2)c2c1CC(=O)Nc1ccccc1-2`, the growth inhibition in test [1] is -14.1%; in test [2] it was -29.1%; in test [3] it was -11.5%; in test [4], -26.8%; in test [5], -37.6%; in test [6] it was 9.15%.
For the compound `NC(CCC(=O)NC1(C(=O)O)C2CC3CC(C2)CC1C3)C(=O)O` (stereo unspecified), the growth inhibition in test [1] was 6%; in test [2], -0.1%; in test [3] it was -5%; in test [4], -18%; in test [5], -4.4%; in test [6] it was 4.85%.
Turning to `CC(C)(C)COc1ccc2c(c1)C1=NC2=NC2=NC(=NC3=NC(=NC4=NC(=N1)c1ccc(OCC(C)(C)C)cc14)c1ccc(OCC(C)(C)C)cc13)c1ccc(OCC(C)(C)C)cc12`, the growth inhibition was 12.8% in test [1]; 1.1% in test [2]; -10.1% in test [3]; -14.6% in test [4]; -5.45% in test [5]; 18.4% in test [6].
Consider `C1=CC(c2ccccc2)C(c2ccccc2)C(c2ccccc2)=C1` (stereo unspecified), for which the growth inhibition is -16.6% in test [1]; 2.05% in test [2]; 8.8% in test [3]; -13.2% in test [4]; -4.95% in test [5]; -22.6% in test [6].
Regarding `COc1ccccc1NCC(=O)Nn1c(C)nc2ccc(S(=O)(=O)Nc3ccccc3OC)cc2c1=O`, the growth inhibition in test [1] was 2.85%; in test [2] it was -18.9%; in test [3], 20.9%; in test [4] it was 16.2%; in test [5] it was 1.55%; in test [6], 0.1%.
Regarding `CCCCS(=O)(=O)Nc1cccc(C(=O)O)c1`, the growth inhibition is 2.85% in test [1]; -9.1% in test [2]; 20.9% in test [3]; -17.4% in test [4]; 39.8% in test [5]; -7.15% in test [6].
Turning to `NCCCCC(N)C(=O)NC1C(CO)OC(n2cnc3c(N)ncnc32)C1O` (stereo unspecified), the growth inhibition is 31.9% in test [1]; 13.2% in test [2]; 7.55% in test [3]; 14.3% in test [4]; 5.75% in test [5]; 30.1% in test [6].
With `CC(=O)C1C(=O)C(=O)N(c2ccc(F)cc2)C1=O` (stereo unspecified), the growth inhibition is -17.4% in test [1]; -15.5% in test [2]; -5.4% in test [3]; -6.95% in test [4]; -25.9% in test [5]; -27.3% in test [6].
As for `Cc1cc(O)c(C(c2ccccn2)c2c(O)cc(C)[nH]c2=O)c(=O)[nH]1`, the growth inhibition in test [1] was -4.85%; in test [2] it was 6.15%; in test [3] it was -7.9%; in test [4] it was -2.55%; in test [5] it was -0.25%; in test [6], 5%.
Regarding `CC1(O)C=CC(=O)C=C1`, the growth inhibition was 0.05% in test [1]; 6.75% in test [2]; -15.2% in test [3]; 1.95% in test [4]; -24.1% in test [5]; -7.6% in test [6].
In the case of `O=C(O)CC1=C(c2ccccc2)C(O)(c2ccccc2)CC1=O` (stereo unspecified), the growth inhibition in test [1] was 4.75%; in test [2], 15.3%; in test [3] it was 7.05%; in test [4], -27.9%; in test [5], 11.2%; in test [6], -11.1%.
As for `CCOC(=O)c1ccc2c(c1)Cc1c-2cc(Br)c(N)c1Br`, the growth inhibition in test [1] is 78.5% (active); in test [2], 3.1%; in test [3] it was 45%; in test [4], 9.15%; in test [5] it was 18.4%; in test [6] it was 47%.
In the case of `COc1cc(/C=N/n2c(C)cc(C)c(C#N)c2=O)cc(OC)c1OC`, the growth inhibition was -11.9% in test [1]; 12.9% in test [2]; -3.4% in test [3]; 9.1% in test [4]; -1.05% in test [5]; -25.4% in test [6].
Turning to `CC(C)=CCOc1ccc(-c2coc3cc4c(c(O)c3c2=O)C=CC(C)(C)O4)cc1`, the growth inhibition in test [1] is 15.7%; in test [2], 3.1%; in test [3] it was 15.9%; in test [4], 13.3%; in test [5] it was 24%; in test [6], 26.8%.
Regarding `CCOc1ccc(N=C=S)cc1`, the growth inhibition was 29.9% in test [1]; -3.05% in test [2]; 18% in test [3]; 22.3% in test [4]; 18.9% in test [5]; 49% in test [6].
As to `COc1ccc(C(C)(O)c2cc3ccccc3n2S(=O)(=O)c2ccccc2)cc1` (stereo unspecified), the growth inhibition in test [1] is -8.95%; in test [2], -12.3%; in test [3] it was -0.9%; in test [4] it was -14.3%; in test [5], 0.75%; in test [6], 18.4%.
On to `CC(C)=CCC/C(C)=C/COC(=O)N(c1ccccc1)c1ccccc1`, for which the growth inhibition in test [1] is 5.95%; in test [2], -0.1%; in test [3], 3.9%; in test [4] it was -47%; in test [5], 3.6%; in test [6] it was -1.15%.
As to `CC(C)[Si]1(C(C)C)OCC2OC(n3c(C(=O)c4ccccc4)cc(=O)[nH]c3=O)CC2O[Si](C(C)C)(C(C)C)O1` (stereo unspecified), the growth inhibition is -2.2% in test [1]; 5.7% in test [2]; 17.5% in test [3]; 24.4% in test [4]; 17.9% in test [5]; 6.35% in test [6].
As to `N#CC1CCCC[N-]1.[NH-]CC[N-]CC[NH-].[Pt+4]` (stereo unspecified), the growth inhibition in test [1] is 57.9%; in test [2] it was 17.2%; in test [3], 53.6%; in test [4], -10.1%; in test [5], 4.05%; in test [6] it was 43%.
As for `Cc1cc(NC(C)C)c(C)cc1NC(C)C`, the growth inhibition in test [1] was 49%; in test [2], 31.9%; in test [3], 47.1%; in test [4], 21.8%; in test [5] it was 33.5%; in test [6], 43.8%.
